GDH-TPI counter-1 – GDH-TPI coupling enzyme inhibitors, primary screen, artefact control for M. tuberculosis FBA inhibitor project, biochemical, absorbance, full deck; GDH-TPI coupled enzyme counterscreen, NADH absorbance; inhibition, % at 4.8 µM; 1.2% of 360,000 active; AID 588335, 2011; in the data active means inhibition above about 30%;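 further: 0% = DMSO wells and 100% = wells lacking the enzyme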
Mtb FBA inh – Mtb FBA enzyme inhibitors, primary screen, biochemical, fluorescence, strain H37Rv; Fructose-bisphosphate aldolase (Mycobacterium tuberculosis (strain ATCC 25618 / H37Rv)), …; purified M. tuberculosis FBA, fluorescence read-out; inhibition, % at 1 µM; 2.3% of 360,000 active;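 further: 0% = vehicle and 100% = reference inhibitor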
Mtb UGM inh – M. tuberculosis UGM enzyme inhibitors, primary screen, biochemical, fluorescence polarization, single point. inhibition, % at 10 µM. purified UGM, fluorescence polarization probe displacement. AID 504406, 2011. 0.06% of 320,000 active. UDP-galactopyranose mutase (Mycobacterium tuberculosis (strain ATCC 25618 / H37Rv)), …; in the data active means inhibition above about 10%, passing the limit was not always enough
Rv3671c protease – Rv3671c serine protease inhibitors, primary screen, biochemical, fluorescence polarization, M. tuberculosis H37Rv | inhibition, % at 5.96 µM | 0.048% of 320,000 active | AID 2606, 2010; in the data active means inhibition above about 38%;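 further: extracellular domain of Rv3671c used as enzyme; 0% = enzyme with DMSO and 100% = no enzyme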
BH1578 lux ind – inducers of Vibrio cholerae quorum light production without autoinducers, primary screen, BH1578 luxS cqsA deficient, single point | V. cholerae BH1578 lux reporter, luminescence, 6 h | 0.16% of 350,000 active | AID 588436, 2011 | activation, % at 18.7 µM; in the data active means activation mostly above about 9.7%, no sharp cut-off
RecA intein inh – Mtb RecA intein splicing inhibitors, primary screen, biochemical, fluorescence, HTS; Protein RecA (Mycobacterium tuberculosis (strain ATCC 25618 / H37Rv)), P9WHJ3; 0.75% of 290,000 active; cell-free RecA intein splicing; AID 2221, 2009; inhibition, % (no concentration beside the values); in the data active means inhibition above about 30%;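 further: 0% = vehicle wells and 100% = reference inhibitor control wells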
Mtb FBA confirm – M. tuberculosis aldolase blockers, biochemical, fluorescence, strain H37Rv, confirmation; AID 651616, 2012; 78% of 5,600 active; inhibition, % at 1 µM; shares compounds with Mtb FBA inh; purified M. tuberculosis FBA, fluorescence read-out;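 further: 0% = vehicle wells and 100% = reference inhibitor wells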
GDH-TPI counter-2 – GDH-TPI coupling enzyme inhibitors, artefact control for M. tuberculosis FBA inhibitor project, biochemical, fluorescence, high throughput | shares compounds with Mtb FBA inh | GDH-TPI coupled enzyme counterscreen | inhibition, % at 1 µM | 81% of 5,600 active; in the data active means inhibition above about 10%
The depositor's hits bear a star; i = inactive; . = not tested or not shown; + = active, no number. A selection: hits, their analogues and other compounds. The true share with any hit is near 4.1%. Unless noted, no stated cut-off is given here; in the data, active means inhibition above about 27%; inactive means the rest.

SMILES	GDH-TPI counter-1	Mtb FBA inh	Mtb UGM inh	Rv3671c protease	BH1578 lux ind	RecA intein inh	Mtb FBA confirm	GDH-TPI counter-2
CC(=O)c1ccc(-c2ccc(C(=O)NCC(c3ccco3)N(C)C)o2)cc1 (configuration not stated)	47*	68*	3	2	1	.	-2	-2
COc1ccccc1C(=O)Nc1nnc(SCC(=O)NC2CCCC2)s1	2	6	1	0	i	3	.	.
Cc1csc2ncc(C(=O)NCc3ccccc3Cl)c(=O)n12	11	49*	0	1	.	2	107*	112*
COc1cc(-c2cc(C(=O)NCCc3ccc(S(N)(=O)=O)cc3)c3ccccc3n2)cc(OC)c1OC	22	-2	0	3	0	0	.	.
O=C(C[C@H]1C[C@H](C(=O)N2CCCCC2)[C@@]2(CCc3ccccc3)c3[nH]c4ccc(Cl)cc4c3CCN2C1=O)NCc1cccc(C(F)(F)F)c1	-12	1	.	.	i	.	.	.
COc1ccc(-c2oc3ccc(-c4ccc(OC)nc4)cc3c2-c2ccc(OC)cc2)cc1	-6	0	0	13	-11	0	.	.
O=S(=O)(Cc1ccccc1)Nc1ccc(Br)cn1	4	4	-1	12	0	-1	.	.
COc1ccc(N2CCN(c3nc4c(C)cccn4c(=O)c3/C=C(\C#N)C(N)=O)CC2)cc1	7	32*	-2	-10	i	-28	8	4

High-throughput results: PubChem BioAssay, several laboratories
